This is a sample that favours compounds with a hit; in the whole collection about 4.2% have one here.
GDH-TPI counter-1: GDH-TPI coupled enzyme inhibition counter-screen; GDH-TPI coupled enzyme counterscreen, NADH absorbance; inhibition, % at 4.8 µM; 360,000 tested, 1.2% active; AID 588335; in the data active = inhibition above about 30%;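 note: 0% = DMSO wells and 100% = wells lacking the enzyme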
PrPC surface inh: cell surface PrPC inhibition, primary TR-FRET screen | TR-FRET read-out | inhibition, % at 13.8 µM | 370,000 tested, 0.43% active; in the data active = inhibition above about 24%; note: 0% = median of the test wells and 100% = reference compound wells
BJeLR lethal: kills HRASV12-expressing BJeLR cells. BJeLR (HRASV12) viability, CellTiter-Glo ATP luminescence, 48 h. inhibition, % (test concentration not listed). 300,000 tested, 0.17% active; in the data active = inhibition above about 50%
FBA Mtb inh: inhibits M. tuberculosis FBA enzyme. P9WQA3. purified M. tuberculosis FBA, fluorescence read-out. inhibition, % at 1 µM. 360,000 tested, 2.3% active;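 note: 0% = vehicle and 100% = reference inhibitor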
RecA splice inh: Mtb RecA intein splicing inhibition; cell-free RecA intein splicing, fluorescence; 290,000 tested, 0.75% active; P9WHJ3; inhibition, % (test concentration not listed); in the data active = inhibition above about 30%;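 note: 0% = vehicle wells and 100% = reference inhibitor control wells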
Target sequence (P9WHJ3 whole entry, looked up, canonical isoform): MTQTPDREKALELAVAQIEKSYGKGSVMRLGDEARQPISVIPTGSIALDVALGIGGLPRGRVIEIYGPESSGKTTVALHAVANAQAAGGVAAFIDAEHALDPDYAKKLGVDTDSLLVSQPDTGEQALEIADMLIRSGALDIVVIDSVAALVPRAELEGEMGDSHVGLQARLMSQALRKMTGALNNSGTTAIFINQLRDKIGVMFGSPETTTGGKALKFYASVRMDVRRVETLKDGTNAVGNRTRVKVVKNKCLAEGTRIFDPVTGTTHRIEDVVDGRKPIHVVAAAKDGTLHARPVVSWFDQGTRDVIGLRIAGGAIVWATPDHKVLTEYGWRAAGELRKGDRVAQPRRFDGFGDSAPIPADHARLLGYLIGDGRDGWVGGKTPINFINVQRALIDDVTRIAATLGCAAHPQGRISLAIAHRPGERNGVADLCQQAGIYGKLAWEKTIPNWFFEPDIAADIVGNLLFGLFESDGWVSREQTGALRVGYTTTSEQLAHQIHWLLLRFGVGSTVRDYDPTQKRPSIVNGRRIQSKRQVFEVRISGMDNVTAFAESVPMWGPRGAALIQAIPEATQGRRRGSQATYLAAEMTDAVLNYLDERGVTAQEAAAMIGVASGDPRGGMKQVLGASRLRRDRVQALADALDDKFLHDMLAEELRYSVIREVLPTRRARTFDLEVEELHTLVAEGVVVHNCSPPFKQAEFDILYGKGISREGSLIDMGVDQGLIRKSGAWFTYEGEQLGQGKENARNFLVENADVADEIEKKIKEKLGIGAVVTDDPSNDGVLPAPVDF
Mtb FBA confirm: Mtb FBA inhibition, confirmed. shares compounds with FBA Mtb inh. purified M. tuberculosis FBA, fluorescence read-out. inhibition, % at 1 µM. 5,600 tested, 78% active. AID 651616;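 note: 0% = vehicle wells and 100% = reference inhibitor wells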
GDH-TPI counter-2: inhibits GDH-TPI coupling enzymes, flagging Mtb FBA hits; GDH-TPI coupled enzyme counterscreen, fluorescence; inhibition, % at 1 µM; 5,600 tested, 81% active; shares compounds with FBA Mtb inh; AID 652141; in the data active = inhibition above about 10%
GDH-TPI dose: inhibits GDH-TPI coupling enzymes in dose response. shares compounds with FBA Mtb inh. GDH-TPI coupled enzyme assay, fluorescence, artifact counterscreen. IC50, µM. 170 tested, 79% active. AID 652145; call rule not given here
* marks the source's active call; other numbers are inactive results; / = no result given; + = active, no number. Cut-off read from the data, not from the text of the source, unless noted: active = inhibition above about 27%; inactive = the rest.

SMILES	GDH-TPI counter-1	PrPC surface inh	BJeLR lethal	FBA Mtb inh	RecA splice inh	Mtb FBA confirm	GDH-TPI counter-2	others
COc1ccc(CNC(=O)COc2cc3c(c4oc(=O)cc(C)c24)CCC(C)(C)O3)cc1OC	13.9	1.4	5.7	39.1*	1.7	54.2*	38.2*
Cc1cc(=O)oc2cc(OCC(=O)N3CCN(c4ccccc4)CC3)ccc12	12.7	5.0	/	13.4	/	/	/
O=C(COC(=O)c1ccccc1NC(=O)c1ccco1)Nc1ccc2c(c1)OCO2	24.1	3.6	0.8	1.7	0.1	/	/
CC1=C(C#N)C(c2cccnc2)C2=C(CCCC2=O)N1 (stereo unspecified)	4.0	-1.1	/	33.9*	/	127.5*	99.5*
CCOC(=O)c1cn(Cc2cccc(Cl)c2)c2cc(C)nn2c1=O	11.2	5.4	-3.7	28.0*	-0.8	67.0*	52.6*
COc1ccc(NC(=O)C2(C)Cc3c(-c4ccc(N(C)C)cc4)ccnc3O2)cc1OC (stereo unspecified)	15.9	6.0	/	29.5*	/	13.6	-1.9	GDH-TPI dose=1.2*
O=C(O)c1ccc(-c2ncc[nH]2)cc1	-1.9	-3.6	3.1	48.9*	-3.2	0.0	1.6
COc1cccc(C(=O)Nc2nc(-c3ccc(S(=O)(=O)N4CCOCC4)cc3)cs2)c1	13.4	6.7	6.4	3.6	5.7	/	/
Oc1ccc(CN2CCCCC2)nc1-c1ccccc1	3.4	-5.9	1.2	86.5*	-0.6	16.0	-0.5	GDH-TPI dose=5.29*
Cc1ccc2c(c1)c(C)cc[n+]2Cc1ccccc1	6.7	-2.7	-6.5	11.9	2.3	/	/
O=c1c2ccccc2n(Cc2ccccc2)n1[C@@H](Cc1ccccc1)Cn1cc(-c2ccc(-c3ccccc3)cc2)nn1	/	-0.4	/	/	/	/	/
CCOC(=O)c1cc2c3ccccc3n(CC)c2nc1N	15.4	4.9	2.3	36.5*	-2.0	+	+
COc1cccc(-c2c(-c3cc(OC)cc(OC)c3)n(C)c3ccc(-c4cnc(OC)nc4)cc23)c1	-5.9	-6.5	/	3.9	/	/	/
Cc1cc(=O)oc2cc(NC(=O)c3ccnn3C)ccc12	8.8	/	-4.0	31.9*	-0.7	+	+
CCCC1CCC2(CC1)CCC2OC(=S)Nc1ccc(I)cc1 (stereo unspecified)	/	-1.8	/	/	/	/	/
Cc1ccc(C(=O)N/C(=C/c2ccc(-c3cccc([N+](=O)[O-])c3)o2)C(=O)NC(C)(C)C)cc1	21.6	2.1	-0.1	5.2	1.5	/	/
CN1CCN(C(=O)c2cc3c(ccc4ccccc43)oc2=O)CC1	11.8	-3.4	-6.6	54.0*	-65.1	45.1*	30.5*
N#Cc1c(C(F)(F)F)cc(-c2cccs2)nc1SCc1cccnc1	4.1	-3.7	3.7	16.4	-8.0	/	/
COC(=O)[C@H](Cc1ccccc1)NC(=O)NC(C)CCc1ccccc1 (stereo partly specified)	2.9	-3.3	-3.1	76.8*	2.4	+	+
CC1(C)Cc2nc(N)c(C(=O)NCCO)cc2CO1	10.5	-2.0	1.4	98.1*	1.5	+	+
Cc1cc(OCC(=O)N2CCC(C(=O)O)(c3ccccc3)CC2)c2c(C)cc(=O)oc2c1	2.0	-3.8	-5.4	9.7	/	/	/
Cc1cccc(C)c1NC(=S)Nc1ccccc1C(=O)NCc1ccco1	5.2	-2.4	3.6	38.5*	-2.3	25.0	6.8	GDH-TPI dose=>10
CCCCc1cc(=O)oc2cc(OCC(=O)N3C[C@H]4C[C@@H](C3)c3cccc(=O)n3C4)ccc12	12.8	5.0	-5.5	6.5	-0.9	/	/
CCn1nnc(NC(=O)c2cccc(-c3cc4ccccc4oc3=O)c2)n1	19.4	-29.4	1.9	48.5*	0.0	153.4*	118.5*
CC(C)CC(=O)/C=C/n1c(=S)oc2ccccc21	18.5	4.4	3.5	0.1	2.5	/	/
SMILES	GDH-TPI counter-1	PrPC surface inh	BJeLR lethal	FBA Mtb inh	RecA splice inh	Mtb FBA confirm	GDH-TPI counter-2	others
O=C(Nc1nc(-c2ccccn2)cs1)c1cc(S(=O)(=O)N2CCOCC2)ccc1F	10.4	-1.6	/	2.8	/	/	/
COc1ccc(CN(CCN2CCOCC2)C(=O)c2cc(F)ccc2C)cc1OC	/	-2.9	/	/	/	/	/
COc1ccccc1C(=O)N1CCN(C(=O)[C@H]2O[C@@H](n3cnc(C(N)=O)n3)[C@H](O)[C@@H]2O)CC1	/	1.9	/	/	/	/	/
CN(C)CCNS(=O)(=O)c1ccc2c3c(cccc13)C(=O)N2	17.1	-28.8	-1.5	43.2*	-49.0	-7.2	-4.2
Cn1cnc2c1c(=O)n(Cc1cccc(Br)c1)c(=O)n2C	0.3	0.2	-3.2	3.6	7.1	/	/
COc1cccc2c3c(c(C)nc12)CCN3c1ccccc1	10.7	-2.5	9.3	3.9	-10.1	/	/
CC(C)n1ncc2c(C(=O)NCC(=O)Nc3ccccc3Br)cc(C3CC3)nc21	4.6	/	/	29.6*	/	-2.5	0.3
O=C(NC1CCCCCC1)c1cc(S(=O)(=O)N2CCCCC2)ccc1N1CCOCC1	-2.8	10.2	-3.1	0.7	2.9	/	/
COc1ccc(S[C@]2(C(=O)N3CCN(C(C)=O)CC3)CC(=O)N(C(=O)Nc3ccc(C)c(Cl)c3)[C@@H]2c2ccc(OC)cc2)cc1	/	9.8	/	/	/	/	/
Cc1cc(NCCO)c2ccccc2n1	6.9	-3.3	1.5	-0.3	-0.1	/	/
COc1cc(C#Cc2c(-c3cncn3C)n(C)c3ccc(-c4ccc5cc[nH]c5c4)cc23)cc(OC)c1	22.7	5.3	/	34.6*	/	56.5*	46.1*
CCOC(=O)[C@@]12CCCC3=C1N(CCC3)C(=O)[C@H]2CC(=O)NCCCOC	/	-2.0	/	/	/	/	/
Fc1cccc(CNC2CCC23CCC(c2ccccc2)CC3)c1 (stereo unspecified)	/	7.7	/	/	/	/	/
O=[N+]([O-])c1ccc(C[n+]2c(-c3ccccc3)cc(-c3ccccc3)cc2-c2ccccc2)cc1	-10.8	-29.7	-6.7	67.0*	5.0	+	+
Cc1nc2oc3c(=O)[nH]cnc3c2c2c1COC(C)(C)C2	4.9	6.9	-4.9	44.0*	2.2	13.2	-4.7	GDH-TPI dose=4.75*
COC(=O)[C@]12C[C@H](CC(=O)NCc3ccc(OC)c(OC)c3)C(=O)N(Cc3ccco3)C1=C[C@H](C(C)C)O[C@@H]2C1CC1	/	3.8	/	/	/	/	/
Cc1ccc(NC(=O)Cn2nnc(-c3ccncc3)n2)cc1C	/	0.6	/	/	/	/	/
COc1ccc2cc(-c3nc4ccccc4n3C)c(=O)oc2c1	38.9*	-15.6	0.6	59.0*	-36.3	197.8*	+
COC(=O)C1(C)NC(=O)c2ccccc2N1 (stereo unspecified)	0.0	-2.5	-2.6	29.9*	0.3	38.8*	42.0*
Cc1ccc(/C=N/n2cc(-c3ccccc3)[nH]c2=S)s1	2.5	-7.4	4.0	20.9	2.0	/	/
CNc1ccccc1C(=O)OCC(=O)N1CCc2ccccc2C1	11.6	-4.4	/	63.1*	/	8.0	7.1

High-throughput results deposited in PubChem by several laboratories.
